This is a sample that favours compounds with a hit; in the whole collection about 18% have one here.
IL1B secr inh – inhibitors of inflammasome signaling (IL-1 beta secretion); THP-1 LPS/ATP IL-1B secretion, AlphaLISA, 16 h; active compounds read low; activity change, % at 57.5 µM; hit rate 4.7% among 360,000; AID 743279; in the data active = activity change below about -50%; inconclusive = mostly about -30% to -49%
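THP-1 cells pretreated 1 hr with compounds (up to 57.5 uM final), then stimulated with LPS (250 ng/mL final) plus ATP (1.25 mM final); secreted IL-1B measured by AlphaLISA after 16 hr, decreased signal indicating inhibition.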
Six1-Eya2 blk – Six1/Eya2 interaction inhibition; Q15475+O00167; hit rate 0.56% among 360,000; AlphaScreen GST-Six1/His-Eya2 binding, biochemical; active compounds read low; activity change, % (test concentration not listed); in the data active = activity change below about -65%; inconclusive = mostly about -30% to -63%
Target sequence (O00167 whole entry, looked up): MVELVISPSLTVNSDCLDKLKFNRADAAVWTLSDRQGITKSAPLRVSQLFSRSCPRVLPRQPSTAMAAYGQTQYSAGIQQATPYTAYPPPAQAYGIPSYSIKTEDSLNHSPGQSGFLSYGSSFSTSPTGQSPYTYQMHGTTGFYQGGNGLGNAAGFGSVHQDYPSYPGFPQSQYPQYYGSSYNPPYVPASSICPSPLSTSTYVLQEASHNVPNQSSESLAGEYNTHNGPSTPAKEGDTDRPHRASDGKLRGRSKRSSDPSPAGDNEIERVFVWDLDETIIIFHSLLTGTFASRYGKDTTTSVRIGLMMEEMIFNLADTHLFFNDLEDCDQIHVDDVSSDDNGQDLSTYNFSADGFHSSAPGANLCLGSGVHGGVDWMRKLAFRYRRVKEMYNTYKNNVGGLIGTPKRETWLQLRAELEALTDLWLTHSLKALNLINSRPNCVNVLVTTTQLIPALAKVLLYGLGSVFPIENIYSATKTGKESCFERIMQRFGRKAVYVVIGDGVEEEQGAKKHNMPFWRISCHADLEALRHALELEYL
Target sequence (Q15475 whole entry, looked up): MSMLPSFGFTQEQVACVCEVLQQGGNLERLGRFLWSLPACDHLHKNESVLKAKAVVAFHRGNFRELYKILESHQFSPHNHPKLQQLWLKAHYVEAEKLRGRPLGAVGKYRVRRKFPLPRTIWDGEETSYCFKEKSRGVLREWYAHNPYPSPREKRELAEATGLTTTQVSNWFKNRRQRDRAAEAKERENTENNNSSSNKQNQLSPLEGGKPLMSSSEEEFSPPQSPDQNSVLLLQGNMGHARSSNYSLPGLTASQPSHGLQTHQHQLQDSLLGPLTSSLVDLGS
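Six1/Eya2 binding was read as AlphaScreen signal after compounds were pinned into GST-Six1 plus His-tagged Eya2 (5X stock 250/500 nM) in pH 8.0 Tris/NaCl/TCEP buffer, beads added, then incubated 1 h, 37 C, dark.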
DT40 TDP1 CPT – DT40-hTDP1 cell growth loss with CPT; chicken DT40 Tdp1-/-;hTDP1 cells + 20 nM CPT, ATP luminescence, 48 h; hit rate 12% among 420,000; AID 686979; Potency, µM (doses to about 46.2 µM), without a hit: at the highest dose activity change, negative = growth inhibition, actives largely listed as inhibitors; also: potency is read from the fitted curve at half-maximal effect; nearly all actives have a fitted effect of over 55% in size
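Chicken DT40 Tdp1-/- cells stably complemented with human TDP1 were seeded at 400 cells/well in medium containing 20 nM camptothecin, exposed to pin-transferred compounds, and grown at 37 °C for at least 48 hr. Viability was read as ATP luminescence.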
CtBP-E1A blk – blocks the CtBP interaction with E1A; AlphaScreen GST-E1A/His-CtBP binding, 1536-well; active compounds read low; activity change, % (test concentration not listed); hit rate 0.49% among 340,000; AID 651724; in the data active = activity change below about -65%; inconclusive = mostly about -30% to -63%
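In 5 uL wells, 23 nL compound meets equimolar GST-E1A and His-CtBP (5X stock 125 nM each) for 2 h, 37 °C. Beads (5X, 50 ug/mL) then 1 h, 37 °C, dark.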
TDP1 inh – TDP1 (human) enzyme inhibition | recombinant TDP1, AlphaScreen DNA substrate cleavage | Potency, µM (top dose mostly 130 µM), for the others: top-dose activity change, negative = inhibition, hits mostly inhibitors | hit rate 0.28% among 350,000; also: potency is read from the fitted curve at half-maximal effect; nearly all actives have a fitted effect of over 40% in size
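Tdp1 1 nM final; 15 min RT w/ cpd; substrate 15 nM, 5 min; beads 10 ug/ml, 10 min; AlphaScreen read. Neg ctrl: no enzyme.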
TDP1 cell noCPT – qHTS for Inhibitors of human tyrosyl-DNA phosphodiesterase 1 (TDP1): qHTS in cells in absence of CPT; hit rate 15% among 420,000; DT40 Tdp1-/- hTDP1 cells, no CPT, ATP luminescence, 48 h; AID 686978, 2013; Potency, µM (titrated, usually from 46.2 µM), for the others: top-dose activity change, negative = growth inhibition, hits mostly inhibitors; also: potency is read from the fitted curve at half-maximal effect; nearly all actives have a fitted effect of over 55% in size
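Camptothecin absent (DMSO only). Human TDP1-complemented DT40 knockout cells, 400 cells/well, 37 °C for minimum 48 hr; ATP measured via CellTiter-Glo, 30 min dark incubation, luminescence.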
* = called active by the depositor; i = inactive; u = inconclusive; x = not tested or not shown; [ ] = remark or other dose. Unless noted, calls follow the shape of the dose curve; as a rule, active = well fitted curve in the direction sought with a large enough effect; inconclusive = small, poorly fitted or top-dose-only effect, or another doubt; inactive = no such curve, though single readings can be large; an effect the other way counts as inactive or inconclusive. % is scaled to controls: 0 for no effect and ±100 for the full control effect.

SMILES | IL1B secr inh | Six1-Eya2 blk | DT40 TDP1 CPT | CtBP-E1A blk | TDP1 inh | TDP1 cell noCPT
CCOC(=O)C1CCN(C(=O)c2ccc3c(c2)N=C(CC)c2cc(C)ccc2S3)CC1 | x | x | 15µM* | x | 2% | u
CN1CCN(C(=O)c2cc3c(c(-c4cccc(-c5cc6ccccc6o5)c4)n2)[C@@H](CCO)N(S(=O)C(C)(C)C)C3)CC1 (stereo partly drawn) | -21 | -11 | u | -2 | x | u
CC(=O)Nc1cccc(OCc2ccc(S(=O)(=O)Cc3ccccc3)cc2)c1 | 16 | 5 | u | 22 | 10% | 21µM*
CCOC(=O)C1CCN(c2ccc(-c3cccs3)nn2)CC1 | 37 | 0 | u | 0 | x | u
CC(=O)c1ccc(S(=O)(=O)N(C)CC(=O)Nc2ccc(C)cc2)cc1 | 0 | 2 | -16% | 7 | 0% | 1%
Cc1cccc[n+]1CC(=O)c1ccc2c(c1)OCCO2 | 19 | 9 | u | 8 | 0% | 2%
CCCc1nn2c(-c3ccccc3)nnc2o1 | -67* | -12 | -16% | -10 | x | u
O=C(COc1cccc(Br)c1)Nc1ccc(N2CCOCC2)cc1N1CCOCC1 | 15 | -1 | 18µM* | -4 | 1% | u
O=C(CN1C(=O)S/C(=C\c2cccc(Cl)c2)C1=O)NC1C=CS(=O)(=O)C1 (stereo not drawn) | -67* | -1 | u | 2 | 0% | -17%
Cn1cncc1C#Cc1ccc2cc(CCCO)oc(=O)c2c1 | -8 | -2 | -1% | 1 | 2% | -16%
CC(C)(C)OC(=O)N(CCc1ccccc1)Cc1ccc(OCc2cccc(NC(=O)C3CCCC3)c2)cc1 | -19 | -1 | 5.2µM* | 3 | x | 6.5µM*
CCOc1cc(C=O)cc(Br)c1OCC(N)=O | 32 | -4 | 5.8µM* | x | -3% | 5.2µM*
N#C/C(=C\c1ccccc1Cl)C(=O)Nc1ccccn1 | 13 | 9 | 14% | 1 | x | -20%
N#CC(=C1N=c2ccccc2=N1)c1c(O)[nH]c2ccccc12 | x | x | x | x | 7% | x
N#Cc1ccc(C(=O)Nc2cccc(NC(=O)c3ccco3)c2)c(F)c1 | u | -2 | u | 1 | -1% | u
O=C(NCc1cccnc1)/C(=C/c1ccc(-c2cccc(Cl)c2)o1)S(=O)(=O)c1ccccc1 | -106* | 2 | u | 5 | 6% | u
CCOC(=O)C1(CCOC)CCN(Cc2nc(C(C)C)cs2)CC1 | 38 | -3 | u | 13 | -2% | 26µM*
O=C(/C=C/C(Cl)(Cl)Cl)Nc1ccc(Cl)cc1 | -104* | 4 | 4.6µM* | 2 | x | 5.2µM*
Cc1cccc(OCC(=O)N(Cc2nnc(-c3ccccc3Cl)o2)C2CC2)c1 | -2 | -2 | 16µM* | 7 | 0% | u
Cc1ccccc1OCC(=O)Nc1ccc([N+](=O)[O-])cc1 | -4 | 1 | -32% | -4 | x | u
Cc1ccccc1OCC(=O)N/N=C/c1cccc2cccnc12 | i | -76* | u | -13 | 2% | 21µM*
CCOC(=O)C(=O)Nc1cc([N+](=O)[O-])ccc1C | 0 | 8 | 2% | 6 | -3% | 1%
Cc1ccc(S(=O)(=O)N2CCOC2CNC(=O)C(=O)NCCc2c[nH]c3ccccc23)cc1 (stereo not drawn) | 11 | -6 | u | x | 6% | u
CN(C)CC(C)(C)CNC(=O)C1CCN(CCCc2ccccc2)CC1 | 0 | 4 | u | 5 | x | u
CCOc1ccc(C2NC(=O)NC(c3ccccc3)=C2C(C)=O)cc1OC (stereo not drawn) | -16 | 0 | -5% | 2 | 4% | 3%
SMILES | IL1B secr inh | Six1-Eya2 blk | DT40 TDP1 CPT | CtBP-E1A blk | TDP1 inh | TDP1 cell noCPT
O=C(CSc1nn(-c2ccccc2)c(=S)s1)Nn1cnnc1 | 14 | 5 | 0% | -6 | 6% | -1%
CCNc1nc(=S)nc(NC(C)C)[nH]1 | 7 | -8 | -30% | -1 | -1% | u
C=CCNC(=O)c1ccc([N+](=O)[O-])c(Cl)c1 | -8 | -4 | 0% | 8 | 0% | -1%
O=C(c1cn(-c2ccccc2)nc1-c1ccncc1)n1nnc2ccccc21 | -18 | 14 | 16µM* | 22 | x | -29%
NS(=O)(=O)c1ccc(NC(=O)CSc2cn[nH]n2)cc1 | 18 | 6 | -5% | 4 | x | -8%
Cn1c(=O)c2c(ncn2CC(COCc2ccc(Cl)cc2)OCc2ccc(Cl)cc2)n(C)c1=O (stereo not drawn) | -14 | 1 | 23µM* | 0 | 3% | 15µM*
COc1cc(OC)c(OC)cc1CN1CCCC(C(=O)c2ccccc2SC)C1 (stereo not drawn) | 18 | -11 | u | -5 | 4% | 21µM*
CCOC(=O)c1c(NC(=O)CSc2nnc(C)s2)sc2c1CCN(C)C2 | -3 | u | u | u | -12% | u
S=c1[nH]nc(-c2ccncc2)n1/N=C/c1cccc2ccccc12 | x | x | x | x | -8% | x

Source: PubChem
